Drawing on PubChem BioAssay (Tox21), this text covers Potency and activity, negative = inhibition for 40 compounds.

Inconclusive results are not listed. Entries that show only a call come without a potency. Values without a mark were called inactive. Calls of active or inactive are those of the source. Calls come from the whole dose curve.

Chain of Acetylcholinesterase (Homo sapiens) (P22303 whole entry, looked up): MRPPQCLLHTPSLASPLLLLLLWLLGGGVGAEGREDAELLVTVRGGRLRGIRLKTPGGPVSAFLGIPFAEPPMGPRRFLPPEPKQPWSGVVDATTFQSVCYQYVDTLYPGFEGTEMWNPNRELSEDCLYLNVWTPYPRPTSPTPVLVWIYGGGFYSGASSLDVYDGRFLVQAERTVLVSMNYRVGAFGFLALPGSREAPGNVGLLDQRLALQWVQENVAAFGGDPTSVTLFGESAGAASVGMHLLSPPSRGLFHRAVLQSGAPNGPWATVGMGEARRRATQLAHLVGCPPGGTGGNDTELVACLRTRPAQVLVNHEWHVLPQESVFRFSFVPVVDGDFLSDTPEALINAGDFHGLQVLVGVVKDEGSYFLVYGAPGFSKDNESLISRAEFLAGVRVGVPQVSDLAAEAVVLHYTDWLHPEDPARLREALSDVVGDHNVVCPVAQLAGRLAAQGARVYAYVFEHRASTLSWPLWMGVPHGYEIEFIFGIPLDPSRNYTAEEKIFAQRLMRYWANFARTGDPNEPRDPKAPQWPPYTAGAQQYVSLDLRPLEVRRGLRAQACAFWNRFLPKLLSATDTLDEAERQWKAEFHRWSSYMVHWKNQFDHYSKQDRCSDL

In this assay the target is Acetylcholinesterase (Homo sapiens) (UniProt P22303). The assay can be described thus: Acetylcholinesterase (AChE) small molecule antagonists: colormetric cell-based qHTS assay (AID 1347395). Note: nearly all actives have a fitted effect of over 30% in size. To be noted: SH-SY5Y cells AChE activity, colorimetric (Ellman); series mostly up to 115 µM. A digest of the protocol:
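Endogenous AChE of human neuroblastoma SH-SY5Y cells was measured with an Ellman-type DTNB/acetylthiocholine mix. Compound pretreatment lasted 30 min at 37 C; substrate reaction ran 90 min at 37 C.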
For the compound `O=C(O)Cn1c(=O)n(Cc2ccc(Br)cc2F)c(=O)c2ccc(Cl)cc21`, the Potency result is “inactive”.

With `O=C(COCCOCCOCC(=O)Nc1c(I)cc(I)c(C(=O)O)c1I)Nc1c(I)cc(I)c(C(=O)O)c1I`, the Potency result was “inactive”.

`COc1cc(C=O)ccc1OC(=O)C(C)C`: the Potency entry was “inactive”.

Consider `C#CC(C)(CC)OC(=O)c1ccccc1C(=O)O` (stereo not given), for which the Potency result is “inactive”.

Turning to `CC(C)(C)C(=O)NCCCC(=O)O`, the Potency entry is “inactive”.

On to `O=C(O)CCSCCC(=O)O`, for which the Potency result was “inactive”.

Regarding `CC1(C)[C@@H]2CC[C@@]1(C)[C@H](O)C2`, the Potency result is “inactive”.

Regarding `CCN1C(=O)c2ccccc2C1Nc1ccc(OCCN2CCCCC2)cc1` (stereo not given), the Potency entry was “inactive”.

Regarding `Cc1ccc(Nc2c(F)cccc2Cl)c(CC(=O)O)c1`, the Potency result is “inactive”.

As for `CC(C)(C(=O)c1cccnc1)c1cccnc1`, the Potency result is “inactive”.

For the compound `C#Cc1ccc(-c2ccccc2F)cc1`, the Potency result was “inactive”.

In the case of `Nc1ccc(S(=O)(=O)c2ccc(N)cc2)cc1`, the Potency entry is “inactive”.

`COc1cc(C(=O)N2CCCCCCC2)cc(OC)c1OC`: the Potency entry was “inactive”.

Take `Nc1ccc(C(=O)O)cc1`: the Potency result is “inactive”.

Take `CC(=O)OCC(COC(C)=O)OC(C)=O`: the Potency entry is “inactive”.

Consider `CN1C[C@@H]2C[C@H]1CN2c1cc2c(cc1F)c(=O)c(C(=O)O)cn2C1CC1`, for which the activity, negative = inhibition is 1.26% [at 23.6 µM].

Consider `CCCCCCC`, for which the Potency result was “inactive”.

On to `CC(=O)Nc1ccc(/C=N/NC(N)=S)cc1`, for which the Potency entry is “inactive”.

On to `CC1(C)Oc2ccc(C#N)cc2[C@@H](N2CCCC2=O)[C@@H]1O`, for which the Potency entry was “inactive”.

Take `O=C(Cl)c1ccccc1[N+](=O)[O-]`: the Potency entry was “inactive”.

On to `C=C(C)[C@H]1CC=C(C)C(=O)C1`, for which the Potency result was “inactive”.

As to `CC(C)CCCC(C)N` (stereo not given), the Potency result was “inactive”.

`CCO[Si](CCC#N)(OCC)OCC`: the Potency entry is “inactive”.

On to `O=C1CCCC(=O)O1`, for which the Potency entry was “inactive”.

`CC1(C)C(=O)NC(=O)N1CO`: the Potency result is “inactive”.

`CC(C)c1cccc(C(C)C)c1N1C(=O)c2ccc(O)cc2C1=O`: the Potency entry is “inactive”.

As to `CC(=O)CCC(=O)O`, the Potency result was “inactive”.

As for `CCc1oc2ccccc2c1C(=O)c1cc(I)c(O)c(I)c1`, the Potency result is “inactive”.

Turning to `O=C(O)c1cc(O)c2c(c1)C(=O)c1cccc(O)c1C2=O`, the Potency entry was “inactive”.

For the compound `CC1(C)CC(=O)CC(C)(C)N1`, the Potency result was “inactive”.

Turning to `CC(=O)CC/C=C(\C)CC/C=C(\C)CC/C=C(\C)CCC=C(C)C`, the Potency entry was “inactive”.

As to `CC(C)OC(=O)c1cc(C(=O)OC(C)C)cc([N+](=O)[O-])c1`, the Potency entry was “inactive”.

In the case of `c1ccc2c(c1)CCc1ccccc1N2`, the Potency entry was “inactive”.

Take `CC(=O)CC(C)(C)O`: the Potency result is “inactive”.

For the compound `C/C=C/C=C/CO`, the Potency result was “inactive”.

As to `Cc1cc(O)c(C(C)C)cc1Cl`, the Potency result is “inactive”.

As for `O=C=Nc1cccc(C(F)(F)F)c1`, the Potency result is “inactive”.

For `O=c1cc(-c2ccccc2)oc2cc(O)cc(O)c12`, the Potency result is “inactive”.

Turning to `CC1=Nc2ccc3ccccc3c2C1(C)C`, the Potency entry is “inactive”.

Regarding `CC(=O)[C@@]1(O)CC[C@H]2[C@@H]3C[C@H](C)C4=CC(=O)C=C[C@]4(C)[C@@]3(F)[C@@H](O)C[C@@]21C`, the Potency entry is “inactive”.
